{"source": "PubChem BioAssay AID1942", "about": "(Johns Hopkins Ion Channel Center, 2009)", "note": "Screen size: about 2,400 compounds; about 580 (24%) were called active. A selection follows. Unmarked numbers belong to inactive results.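 How the source made its calls: active means activity change at or above the mean plus 3 SD of buffer wells without dofetilide, per plate; inactive means the rest.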"}
{"target": "Potassium voltage-gated channel subfamily KQT member 2 (Rattus norvegicus) (UniProt O88943)", "sequence (O88943 whole entry, looked up)": "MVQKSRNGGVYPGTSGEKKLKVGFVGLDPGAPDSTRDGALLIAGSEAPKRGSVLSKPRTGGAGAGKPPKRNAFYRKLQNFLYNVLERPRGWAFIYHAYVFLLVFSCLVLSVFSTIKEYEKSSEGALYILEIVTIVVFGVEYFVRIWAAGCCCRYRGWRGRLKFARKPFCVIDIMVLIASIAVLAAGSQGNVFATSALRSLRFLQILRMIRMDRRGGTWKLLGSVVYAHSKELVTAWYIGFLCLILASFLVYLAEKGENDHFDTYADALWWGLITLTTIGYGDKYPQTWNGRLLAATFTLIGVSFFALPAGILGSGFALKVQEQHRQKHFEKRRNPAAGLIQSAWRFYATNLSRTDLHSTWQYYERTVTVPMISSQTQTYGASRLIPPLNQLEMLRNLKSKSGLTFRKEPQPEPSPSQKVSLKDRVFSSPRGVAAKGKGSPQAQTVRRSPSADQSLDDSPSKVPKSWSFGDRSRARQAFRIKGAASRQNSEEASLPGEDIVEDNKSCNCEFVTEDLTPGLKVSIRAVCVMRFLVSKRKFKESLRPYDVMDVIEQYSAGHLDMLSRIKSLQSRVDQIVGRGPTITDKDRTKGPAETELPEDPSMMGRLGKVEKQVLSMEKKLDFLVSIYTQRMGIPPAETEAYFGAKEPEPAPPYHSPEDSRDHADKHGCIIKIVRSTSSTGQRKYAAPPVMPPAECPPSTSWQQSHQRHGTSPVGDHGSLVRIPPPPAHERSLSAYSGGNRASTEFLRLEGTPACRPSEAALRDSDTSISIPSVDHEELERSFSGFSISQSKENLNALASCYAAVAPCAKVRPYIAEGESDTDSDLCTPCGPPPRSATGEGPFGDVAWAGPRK", "assay": "rat KCNQ2 channel activation by compounds alone, confirmation, counter-screen for hERG block protector project, cell-based, CHO, FluxOR thallium flux (AID 1942);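 further: normalized value minus buffer-control mean plus three SD of buffer wells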", "details": "CHO-KCNQ2 cells, FluxOR thallium flux fluorescence; at 10 µM; hits give high values"}
{"smiles": "CC(=O)NC(CSC(CC(=O)c1ccco1)c1ccc(C)cc1)C(=O)O", "note": "(stereo not given)", "activity change, less the hit threshold": "-4.9%"}
{"smiles": "COc1ccc(N(CC(=O)NCc2cccnc2)S(=O)(=O)c2ccccc2[N+](=O)[O-])c(OC)c1", "activity change, less the hit threshold": "-23.8%"}
{"smiles": "CC(C)C12CN3CC(C(C)C)(CN(C1)C31C(=O)Nc3ccccc31)C2=O", "note": "(stereo not given)", "activity change, less the hit threshold": "-24.3%"}
{"smiles": "Cc1ccccc1CC(=O)NC1CCN(Cc2ccccc2)CC1", "activity change, less the hit threshold": "-25.3%"}
{"smiles": "COc1ccc(-c2cn3nc(SCC(=O)NC4CCCCC4)ccc3n2)cc1", "activity change, less the hit threshold": "-7.9%"}
{"smiles": "CCc1ccc2c(c1)c(N=NC1=NC(=O)CS1)c(O)n2CC", "activity change, less the hit threshold": "26.5% (active)"}
{"smiles": "c1ccc2oc(-c3ccn[nH]3)cc2c1", "activity change, less the hit threshold": "-0.3%"}
{"smiles": "C/C(O)=C/c1nc2ccccc2[nH]c1=O", "activity change, less the hit threshold": "-16.5%"}
{"smiles": "Cc1ccc(/C=N/N2C(=O)c3ccccc3NC2c2ccc(C)cc2)cc1", "note": "(stereo not given)", "activity change, less the hit threshold": "-15.6%"}
{"smiles": "COc1ccc(N2CCN(CC(O)COc3ccc(F)cc3)CC2)cc1", "note": "(stereo not given)", "activity change, less the hit threshold": "-24.2%"}
{"smiles": "O=C1NCC(=O)N2C(c3ccccc3)c3[nH]c4ccccc4c3C[C@@H]12", "note": "(stereo not given in full)", "activity change, less the hit threshold": "-11.9%"}
{"smiles": "Cc1ccc(C(=O)c2ccccc2C(=O)O)c(O)c1", "activity change, less the hit threshold": "-21.5%"}
{"smiles": "COc1cc2c(cc1OC)C(c1ccc([N+](=O)[O-])cc1)N(C(C)=O)CC2", "note": "(stereo not given)", "activity change, less the hit threshold": "-27%"}
{"smiles": "Cc1ccc(C(=O)Nc2sc3c(c2C(=O)O)CCCCC3)o1", "activity change, less the hit threshold": "-23.9%"}
{"smiles": "CC1Cc2ccccc2N1C(=S)NC(=O)c1ccco1", "note": "(stereo not given)", "activity change, less the hit threshold": "-3.3%"}
{"smiles": "Cn1c(CNC(=O)c2ccccc2F)nnc1SCc1nc2ccccc2c(=O)[nH]1", "activity change, less the hit threshold": "-4.7%"}
{"smiles": "c1ccc2oc(-c3nn4c(Cn5cnc6ccccc65)nnc4s3)cc2c1", "activity change, less the hit threshold": "-19.1%"}
{"smiles": "COc1ccc(NC(=O)CNC(=O)c2cccs2)cc1Cl", "activity change, less the hit threshold": "-13.7%"}
{"smiles": "COc1cc(NC(=O)c2ccc3c(c2)OCO3)ccc1NC(=O)c1cccs1", "activity change, less the hit threshold": "-18.6%"}
{"smiles": "Cc1ccc(NC(=S)NC(=O)c2ccc(-c3ccccc3)cc2)cc1", "activity change, less the hit threshold": "-11%"}
{"smiles": "O=C(NC(=S)Nc1nc2c(s1)CSc1ccccc1-2)c1ccccc1", "activity change, less the hit threshold": "-2.4%"}
{"smiles": "COc1cc(OC)cc(C(=O)NC(=S)N(Cc2ccccc2)C(C)C)c1", "activity change, less the hit threshold": "31.3% (active)"}
{"smiles": "CCCN1C(=O)/C(=C/c2ccc(C)s2)NC1=S", "activity change, less the hit threshold": "80.4% (active)"}
{"smiles": "CCOC(=O)c1c(NS(=O)(=O)c2ccc(Br)cc2)sc2c1CCC2", "activity change, less the hit threshold": "5.6% (active)"}
{"smiles": "CNC(=O)CSc1nnc(-c2ccco2)n1-c1ccccc1", "activity change, less the hit threshold": "-16.7%"}
{"smiles": "Cc1ccccc1OCC(=O)N=Nc1c(O)n(C)c2ccccc12", "activity change, less the hit threshold": "-2.4%"}
{"smiles": "CCc1ccc(/C=C/C(=O)C2C(=O)c3ccccc3C2=O)cc1", "activity change, less the hit threshold": "37.2% (active)"}
{"smiles": "O=C(COc1nsnc1N1CCOCC1)Nc1ccc(Cl)cc1", "activity change, less the hit threshold": "-17.5%"}
{"smiles": "CCCc1cc(C(=O)NNC(=S)Nc2cccc(C)c2)cs1", "activity change, less the hit threshold": "-16.5%"}
{"smiles": "CCc1cc2cc(C)cc(C)c2[nH]c1=S", "activity change, less the hit threshold": "2.1% (active)"}
{"smiles": "C/C(=N\\NC(=O)c1cc2ccccc2cc1O)c1ccc(C)o1", "activity change, less the hit threshold": "30.2% (active)"}
{"smiles": "CCOC(=O)C1CCN(C(=O)CCS(=O)(=O)c2ccc3c(c2)CCN3C(=O)CC)CC1", "activity change, less the hit threshold": "-16.7%"}
{"smiles": "COc1ccc(-c2ccc3c(N)c(C(=O)c4ccc(OC)c(OC)c4)sc3n2)cc1", "activity change, less the hit threshold": "-11.8%"}
{"smiles": "CC(C)(C)SCCNC(=O)CN1C(=O)c2ccccc2S1(=O)=O", "activity change, less the hit threshold": "-13.2%"}
{"smiles": "CC(=O)Nc1ccccc1C(=O)C(=O)Nc1ccc(Cl)cc1", "activity change, less the hit threshold": "-18.3%"}
{"smiles": "Cc1cc(Br)c(NC(=O)COC(=O)C2CC2C)c(Br)c1", "note": "(stereo not given)", "activity change, less the hit threshold": "4.5% (active)"}
{"smiles": "Cc1ccc(-c2cc(-c3n[nH]c(=S)o3)c3ccccc3n2)cc1", "activity change, less the hit threshold": "37.2% (active)"}
{"smiles": "Cc1ccc(NC(=O)c2ccc3c(c2)OCO3)cc1Cl", "activity change, less the hit threshold": "-14.7%"}
{"smiles": "CCc1ccc(C(C)NC(=O)C2CCCC2)cc1", "note": "(stereo not given)", "activity change, less the hit threshold": "14.8% (active)"}
{"smiles": "O=C(Nn1cnnc1)c1ccncc1", "activity change, less the hit threshold": "-10.9%"}
{"smiles": "c1ccc(-c2csc(Nc3ccc4c(c3)OCCO4)n2)cc1", "activity change, less the hit threshold": "-20.3%"}
{"smiles": "CC1=NN(c2ccccc2)C(=O)C1C(=O)c1ccc(Cl)cc1", "note": "(stereo not given)", "activity change, less the hit threshold": "-0.6%"}
{"smiles": "Cc1cc(Cl)ccc1OC(C)C(=O)NCCc1ccc2c(c1)OCCO2", "note": "(stereo not given)", "activity change, less the hit threshold": "-30.8%"}
{"smiles": "O=C(COc1coc(CN2CCc3ccccc3C2)cc1=O)Nc1cccc(Cl)c1", "activity change, less the hit threshold": "-26%"}
{"smiles": "O=C(O)c1c2c(nc3ccccc13)/C(=C/c1cccc([N+](=O)[O-])c1)CCC2", "activity change, less the hit threshold": "-21%"}
{"smiles": "COc1ccc(-n2nc(C)cc2Nc2ccccc2C(=O)O)cc1", "activity change, less the hit threshold": "21.8% (active)"}
{"smiles": "Fc1ccc(N2CCN(c3ccc4c(C(F)(F)F)cc(C(F)(F)F)nc4n3)CC2)cc1", "activity change, less the hit threshold": "-19.8%"}
{"smiles": "Cc1nn(-c2cccc(C(F)(F)F)c2)c(Cl)c1/C=N/Nc1cccc(C(=O)O)c1", "activity change, less the hit threshold": "17.9% (active)"}
{"smiles": "O=C(O)c1ccc(N=NNc2cccc([N+](=O)[O-])c2)cc1", "activity change, less the hit threshold": "2.2% (active)"}
{"smiles": "O=c1c2ccc(Cl)cc2nc(-c2ccc([N+](=O)[O-])cc2)n1O", "activity change, less the hit threshold": "26.8% (active)"}
{"smiles": "Cc1ccccc1Cn1c(O)c(N=NC(=S)Nc2ccccc2F)c2ccccc21", "activity change, less the hit threshold": "-20.7%"}
{"smiles": "O=C(NC(=S)N1CCCCCC1)c1ccc(Cl)cc1Cl", "activity change, less the hit threshold": "7.1% (active)"}
{"smiles": "Cc1cc(SCC(=O)c2cccc([N+](=O)[O-])c2)nc(=O)[nH]1", "activity change, less the hit threshold": "-15.5%"}
{"smiles": "O=C(NC(=S)N1CCc2ccccc21)c1ccccc1", "activity change, less the hit threshold": "38.5% (active)"}
{"smiles": "CCn1c(SCC(=O)NC(=O)NCc2ccco2)nc2sc(C)c(C)c2c1=O", "activity change, less the hit threshold": "19.7% (active)"}
{"smiles": "O=C1OCCC1Sc1nc2ccccc2c(=O)n1Cc1ccc(F)cc1", "note": "(stereo not given)", "activity change, less the hit threshold": "-2%"}
{"smiles": "Cc1ccc(CNC(=O)c2ccc(CNc3c(N4CCCC4)c(=O)c3=O)cc2)cc1", "activity change, less the hit threshold": "-23.6%"}
{"smiles": "COc1ccccc1C(=O)NNC(=O)C(=O)Nc1ccc(C)c(Cl)c1", "activity change, less the hit threshold": "126% (active)"}
{"smiles": "O=C(/C=C/c1ccccc1)Nc1ccc(C(=O)N2CCCCC2)cc1", "activity change, less the hit threshold": "-11.4%"}
{"smiles": "S=c1[nH]nc(Cc2ccc(Br)cc2)n1/N=C/c1ccc(Cl)cc1", "activity change, less the hit threshold": "-13.3%"}
{"smiles": "CC(=O)NCCC(=O)N(C)CC1CCN(CCc2cccc(C(F)(F)F)c2)CC1", "activity change, less the hit threshold": "-13.4%"}
{"smiles": "COCc1cc(C)nc(OCC(=O)N/N=C/c2ccc(-c3cc([N+](=O)[O-])ccc3Cl)o2)c1C#N", "activity change, less the hit threshold": "-8.1%"}
{"smiles": "Cc1cc(C)c(-c2cc(NC(=O)COC(=O)c3ccc(NC(=O)CC#N)cc3)n(-c3ccccc3)n2)cc1C", "activity change, less the hit threshold": "-22.1%"}
{"smiles": "CN(C)S(=O)(=O)c1cccc(C(=O)Nc2cccnc2)c1", "activity change, less the hit threshold": "-13.5%"}
{"smiles": "O=C(Nc1ccc(N2CCOCC2)cc1)c1ccc(S(=O)(=O)N2CCCCC2)cc1", "activity change, less the hit threshold": "-20.8%"}
